The record followed here is ChEMBL document CHEMBL1961873, “Compounds: GSK PKIS; Assays: Nanosyn kinase panel” (2012).

Assay [1] deals with Sphingosine kinase 1 (Homo sapiens) (UniProt Q9NYA1). The conditions noted are these: at 1 µM.
In assay [2] the target is T1, Sphingosine kinase 2 (Homo sapiens) (UniProt Q9NRA0).
T1 sequence (whole entry): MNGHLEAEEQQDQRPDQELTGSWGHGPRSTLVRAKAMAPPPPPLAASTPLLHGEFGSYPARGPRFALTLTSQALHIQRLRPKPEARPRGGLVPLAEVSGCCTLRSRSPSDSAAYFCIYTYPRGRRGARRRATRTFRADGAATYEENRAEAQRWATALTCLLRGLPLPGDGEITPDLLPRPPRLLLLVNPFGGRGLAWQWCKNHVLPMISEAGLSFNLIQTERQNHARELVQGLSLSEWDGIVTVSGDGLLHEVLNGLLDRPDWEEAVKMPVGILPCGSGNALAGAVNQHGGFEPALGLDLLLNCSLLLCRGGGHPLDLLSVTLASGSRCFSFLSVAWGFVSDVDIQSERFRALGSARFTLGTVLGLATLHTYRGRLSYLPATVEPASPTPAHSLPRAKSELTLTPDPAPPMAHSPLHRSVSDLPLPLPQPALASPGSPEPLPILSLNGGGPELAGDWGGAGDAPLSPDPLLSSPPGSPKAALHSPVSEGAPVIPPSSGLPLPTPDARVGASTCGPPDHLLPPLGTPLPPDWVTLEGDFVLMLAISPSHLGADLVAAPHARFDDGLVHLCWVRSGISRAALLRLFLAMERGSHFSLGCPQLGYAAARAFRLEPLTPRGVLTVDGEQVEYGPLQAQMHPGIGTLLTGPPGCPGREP
The following applies: at 0.1 µM.

Assay [3] concerns the target T1, Sphingosine kinase 2 (Homo sapiens). The following applies: at 1 µM.
Assay [4] deals with Casein kinase II subunit alpha (Homo sapiens) (UniProt P68400). The conditions noted are these: at 0.1 µM.
Casein kinase II subunit alpha (Homo sapiens), sequence (P68400 whole entry, looked up): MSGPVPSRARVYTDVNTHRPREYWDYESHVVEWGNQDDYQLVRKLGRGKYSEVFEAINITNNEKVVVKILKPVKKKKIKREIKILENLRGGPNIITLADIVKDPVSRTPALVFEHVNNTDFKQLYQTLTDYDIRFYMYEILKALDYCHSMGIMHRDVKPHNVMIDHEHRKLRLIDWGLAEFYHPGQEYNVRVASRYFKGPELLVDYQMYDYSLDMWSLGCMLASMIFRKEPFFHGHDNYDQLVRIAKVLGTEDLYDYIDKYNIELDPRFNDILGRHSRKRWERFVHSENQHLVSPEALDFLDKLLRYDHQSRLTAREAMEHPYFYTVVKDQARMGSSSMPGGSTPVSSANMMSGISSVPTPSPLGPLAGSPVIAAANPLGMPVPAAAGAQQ
For assay [5] the target is unchanged. The following applies: at 1 µM.
For assay [6], the target named is T2, Inhibitor of nuclear factor kappa-B kinase subunit alpha (Homo sapiens) (UniProt O15111).
T2 sequence (whole entry): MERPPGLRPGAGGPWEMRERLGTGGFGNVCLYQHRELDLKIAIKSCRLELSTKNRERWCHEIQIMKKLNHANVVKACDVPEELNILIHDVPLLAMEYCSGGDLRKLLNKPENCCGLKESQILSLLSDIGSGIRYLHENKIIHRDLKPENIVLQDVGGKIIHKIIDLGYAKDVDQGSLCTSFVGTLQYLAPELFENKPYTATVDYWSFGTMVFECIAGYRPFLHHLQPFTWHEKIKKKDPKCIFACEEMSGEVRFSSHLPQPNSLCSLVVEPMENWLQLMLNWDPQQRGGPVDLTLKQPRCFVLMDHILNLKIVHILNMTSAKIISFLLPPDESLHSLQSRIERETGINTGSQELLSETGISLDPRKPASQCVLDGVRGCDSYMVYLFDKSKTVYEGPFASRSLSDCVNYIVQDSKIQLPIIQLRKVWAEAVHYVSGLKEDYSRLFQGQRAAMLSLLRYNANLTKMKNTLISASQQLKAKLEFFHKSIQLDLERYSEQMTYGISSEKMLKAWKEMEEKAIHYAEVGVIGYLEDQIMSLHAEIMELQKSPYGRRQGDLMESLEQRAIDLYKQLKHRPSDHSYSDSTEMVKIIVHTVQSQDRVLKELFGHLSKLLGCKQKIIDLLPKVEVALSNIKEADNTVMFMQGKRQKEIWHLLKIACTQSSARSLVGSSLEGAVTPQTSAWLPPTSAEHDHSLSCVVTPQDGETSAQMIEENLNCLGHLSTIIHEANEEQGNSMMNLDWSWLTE
The following applies: at 0.1 µM.

Assay [7] addresses T2, Inhibitor of nuclear factor kappa-B kinase subunit alpha (Homo sapiens). The conditions noted are these: at 1 µM.
The target in assay [8] is T3, Inhibitor of nuclear factor kappa-B kinase subunit beta (Homo sapiens) (UniProt O14920).
T3 sequence (whole entry): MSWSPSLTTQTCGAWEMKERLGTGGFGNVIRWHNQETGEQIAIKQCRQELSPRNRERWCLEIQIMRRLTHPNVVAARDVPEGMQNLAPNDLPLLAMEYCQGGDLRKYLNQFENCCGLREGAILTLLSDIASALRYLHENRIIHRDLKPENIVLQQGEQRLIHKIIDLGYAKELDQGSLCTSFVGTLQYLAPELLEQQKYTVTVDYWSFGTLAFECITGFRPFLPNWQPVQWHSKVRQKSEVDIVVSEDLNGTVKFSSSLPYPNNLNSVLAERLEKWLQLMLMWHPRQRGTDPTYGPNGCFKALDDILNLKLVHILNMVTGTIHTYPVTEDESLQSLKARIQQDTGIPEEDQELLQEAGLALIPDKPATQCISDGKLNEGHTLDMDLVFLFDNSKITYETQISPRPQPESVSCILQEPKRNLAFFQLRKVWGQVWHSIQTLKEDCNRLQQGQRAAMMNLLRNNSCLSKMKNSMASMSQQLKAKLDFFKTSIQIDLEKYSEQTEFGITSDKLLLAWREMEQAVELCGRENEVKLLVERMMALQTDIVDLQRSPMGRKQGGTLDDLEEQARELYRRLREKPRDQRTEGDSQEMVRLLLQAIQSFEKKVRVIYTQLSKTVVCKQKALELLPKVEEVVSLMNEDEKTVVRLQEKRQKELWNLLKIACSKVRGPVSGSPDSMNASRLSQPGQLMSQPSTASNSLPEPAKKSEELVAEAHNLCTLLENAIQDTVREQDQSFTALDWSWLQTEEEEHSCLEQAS
The following applies: at 0.1 µM.

The target in assay [9] is T3, Inhibitor of nuclear factor kappa-B kinase subunit beta (Homo sapiens). The following applies: at 1 µM.
Assay [10] concerns the target T4, Inhibitor of nuclear factor kappa-B kinase subunit epsilon (Homo sapiens) (UniProt Q14164).
T4 sequence (whole entry): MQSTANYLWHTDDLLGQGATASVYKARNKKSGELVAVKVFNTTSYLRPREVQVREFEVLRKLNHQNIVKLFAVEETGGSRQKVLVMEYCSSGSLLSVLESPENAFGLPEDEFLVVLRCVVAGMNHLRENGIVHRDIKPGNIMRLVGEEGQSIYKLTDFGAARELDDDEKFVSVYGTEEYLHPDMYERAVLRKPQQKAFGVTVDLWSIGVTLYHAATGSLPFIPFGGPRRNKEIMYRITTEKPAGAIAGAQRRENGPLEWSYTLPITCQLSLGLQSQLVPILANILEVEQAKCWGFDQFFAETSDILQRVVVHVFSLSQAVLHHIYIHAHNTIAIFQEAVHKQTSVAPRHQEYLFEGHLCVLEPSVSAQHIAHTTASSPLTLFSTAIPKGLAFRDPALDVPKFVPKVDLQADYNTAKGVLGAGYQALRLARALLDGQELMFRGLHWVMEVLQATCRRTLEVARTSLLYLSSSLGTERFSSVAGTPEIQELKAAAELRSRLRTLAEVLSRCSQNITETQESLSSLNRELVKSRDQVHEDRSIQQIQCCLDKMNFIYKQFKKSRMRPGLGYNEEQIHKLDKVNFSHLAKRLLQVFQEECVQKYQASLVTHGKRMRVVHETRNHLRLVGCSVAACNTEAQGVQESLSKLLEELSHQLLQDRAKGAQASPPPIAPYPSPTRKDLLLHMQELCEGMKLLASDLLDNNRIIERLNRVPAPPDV
The conditions noted are these: at 0.1 µM.

Assay [11] deals with T4, Inhibitor of nuclear factor kappa-B kinase subunit epsilon (Homo sapiens). The following applies: at 1 µM.
Assay [12] has as its target T5, Serine/threonine-protein kinase Nek1 (Homo sapiens) (UniProt Q96PY6).
T5 sequence (whole entry): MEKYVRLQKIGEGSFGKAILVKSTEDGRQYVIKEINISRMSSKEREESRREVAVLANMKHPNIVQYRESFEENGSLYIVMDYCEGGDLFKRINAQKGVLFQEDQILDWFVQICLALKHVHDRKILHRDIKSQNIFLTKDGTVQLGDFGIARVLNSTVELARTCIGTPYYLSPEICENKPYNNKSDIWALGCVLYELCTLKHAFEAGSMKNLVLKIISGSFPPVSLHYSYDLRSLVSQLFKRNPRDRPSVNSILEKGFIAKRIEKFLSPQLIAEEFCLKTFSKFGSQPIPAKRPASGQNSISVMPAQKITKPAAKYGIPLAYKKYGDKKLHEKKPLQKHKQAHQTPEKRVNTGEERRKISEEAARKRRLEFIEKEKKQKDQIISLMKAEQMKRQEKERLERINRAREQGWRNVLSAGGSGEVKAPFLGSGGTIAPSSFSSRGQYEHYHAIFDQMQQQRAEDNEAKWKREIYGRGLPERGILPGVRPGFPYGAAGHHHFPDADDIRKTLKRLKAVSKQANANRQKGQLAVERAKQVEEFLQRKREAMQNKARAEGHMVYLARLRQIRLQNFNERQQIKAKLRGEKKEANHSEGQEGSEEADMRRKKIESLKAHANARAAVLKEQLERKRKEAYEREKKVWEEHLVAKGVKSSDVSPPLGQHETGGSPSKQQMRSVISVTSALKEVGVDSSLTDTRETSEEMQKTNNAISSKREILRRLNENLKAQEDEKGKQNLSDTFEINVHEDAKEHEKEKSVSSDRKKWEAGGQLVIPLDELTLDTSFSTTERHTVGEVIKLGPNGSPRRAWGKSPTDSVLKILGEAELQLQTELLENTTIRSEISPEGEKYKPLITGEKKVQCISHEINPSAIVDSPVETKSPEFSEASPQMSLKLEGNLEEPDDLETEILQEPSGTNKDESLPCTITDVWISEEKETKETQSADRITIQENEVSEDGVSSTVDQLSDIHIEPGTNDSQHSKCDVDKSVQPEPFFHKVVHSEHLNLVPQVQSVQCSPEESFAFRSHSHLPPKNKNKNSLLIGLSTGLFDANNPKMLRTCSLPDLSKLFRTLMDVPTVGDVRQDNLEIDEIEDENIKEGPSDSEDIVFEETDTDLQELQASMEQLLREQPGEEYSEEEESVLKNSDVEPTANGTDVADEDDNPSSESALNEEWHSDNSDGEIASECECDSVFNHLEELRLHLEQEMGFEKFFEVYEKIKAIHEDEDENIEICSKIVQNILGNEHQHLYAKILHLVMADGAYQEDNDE
The following applies: at 0.1 µM.

For assay [13], the target named is T5, Serine/threonine-protein kinase Nek1 (Homo sapiens). The conditions noted are these: at 1 µM.
The target in assay [14] is T6, Serine/threonine-protein kinase Nek2 (Homo sapiens) (UniProt P51955).
T6 sequence (whole entry): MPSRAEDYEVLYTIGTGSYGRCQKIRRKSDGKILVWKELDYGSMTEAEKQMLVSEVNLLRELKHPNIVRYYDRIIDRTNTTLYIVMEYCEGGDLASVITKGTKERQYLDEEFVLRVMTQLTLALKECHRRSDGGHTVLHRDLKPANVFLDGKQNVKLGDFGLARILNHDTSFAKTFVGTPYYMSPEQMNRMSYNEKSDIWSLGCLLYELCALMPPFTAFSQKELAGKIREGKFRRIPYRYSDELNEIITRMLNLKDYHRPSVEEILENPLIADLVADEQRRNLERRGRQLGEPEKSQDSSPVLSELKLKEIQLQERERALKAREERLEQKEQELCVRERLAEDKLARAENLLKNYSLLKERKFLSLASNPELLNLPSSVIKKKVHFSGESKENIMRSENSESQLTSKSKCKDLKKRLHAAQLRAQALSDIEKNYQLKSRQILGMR
The conditions noted are these: at 0.1 µM.

For assay [15], the target named is T6, Serine/threonine-protein kinase Nek2 (Homo sapiens). The following applies: at 1 µM.
Assay [16] addresses Serine/threonine-protein kinase Nek6 (Homo sapiens) (UniProt Q9HC98). The conditions noted are these: at 0.1 µM.
Assay [17] has the same target. The conditions noted are these: at 1 µM.
The target of assay [18] is Serine/threonine-protein kinase Nek7 (Homo sapiens) (UniProt Q8TDX7). The following applies: at 0.1 µM.
Serine/threonine-protein kinase Nek7 (Homo sapiens), sequence (Q8TDX7 whole entry, looked up): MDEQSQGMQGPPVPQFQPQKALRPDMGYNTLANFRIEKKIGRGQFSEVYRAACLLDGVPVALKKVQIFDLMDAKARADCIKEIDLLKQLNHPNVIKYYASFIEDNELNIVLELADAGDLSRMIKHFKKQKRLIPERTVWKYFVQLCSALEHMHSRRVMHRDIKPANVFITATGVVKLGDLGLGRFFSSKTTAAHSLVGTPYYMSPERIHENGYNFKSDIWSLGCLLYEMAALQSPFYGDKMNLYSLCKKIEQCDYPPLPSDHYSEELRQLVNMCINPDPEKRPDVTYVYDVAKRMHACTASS
Assay [19] has the same target. The following applies: at 1 µM.
Assay [20] concerns the target T7, Serine/threonine-protein kinase Nek9 (Homo sapiens) (UniProt Q8TD19).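 Also: reported value is the mean percent inhibition of NEK9.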
T7 sequence (whole entry): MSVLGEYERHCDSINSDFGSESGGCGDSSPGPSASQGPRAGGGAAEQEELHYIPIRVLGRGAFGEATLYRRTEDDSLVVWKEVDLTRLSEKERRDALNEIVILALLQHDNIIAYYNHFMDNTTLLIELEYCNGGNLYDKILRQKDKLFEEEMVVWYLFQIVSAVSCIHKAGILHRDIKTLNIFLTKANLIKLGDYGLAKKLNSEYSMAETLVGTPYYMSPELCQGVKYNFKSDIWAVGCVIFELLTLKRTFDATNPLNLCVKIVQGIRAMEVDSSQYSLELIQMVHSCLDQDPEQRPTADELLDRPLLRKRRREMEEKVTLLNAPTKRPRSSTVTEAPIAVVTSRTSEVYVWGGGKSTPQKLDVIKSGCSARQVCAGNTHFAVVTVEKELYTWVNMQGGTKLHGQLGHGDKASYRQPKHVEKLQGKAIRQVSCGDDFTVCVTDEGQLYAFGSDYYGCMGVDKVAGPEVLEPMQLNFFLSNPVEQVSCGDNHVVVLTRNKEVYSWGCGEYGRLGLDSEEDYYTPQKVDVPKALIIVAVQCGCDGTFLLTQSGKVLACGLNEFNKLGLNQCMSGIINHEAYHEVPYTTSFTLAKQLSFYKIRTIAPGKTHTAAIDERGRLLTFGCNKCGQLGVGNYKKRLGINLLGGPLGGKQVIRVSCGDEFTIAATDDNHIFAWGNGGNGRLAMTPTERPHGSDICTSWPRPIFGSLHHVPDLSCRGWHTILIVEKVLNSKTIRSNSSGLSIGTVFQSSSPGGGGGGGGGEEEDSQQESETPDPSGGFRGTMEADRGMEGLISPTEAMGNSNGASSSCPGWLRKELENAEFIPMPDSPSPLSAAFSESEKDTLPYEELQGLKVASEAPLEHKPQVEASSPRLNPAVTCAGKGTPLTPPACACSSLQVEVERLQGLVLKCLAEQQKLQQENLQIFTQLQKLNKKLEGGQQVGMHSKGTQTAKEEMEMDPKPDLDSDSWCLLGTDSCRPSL
The following applies: at 0.1 µM.

Serine/threonine-protein kinase Nek6 (Homo sapiens), sequence (Q9HC98 whole entry): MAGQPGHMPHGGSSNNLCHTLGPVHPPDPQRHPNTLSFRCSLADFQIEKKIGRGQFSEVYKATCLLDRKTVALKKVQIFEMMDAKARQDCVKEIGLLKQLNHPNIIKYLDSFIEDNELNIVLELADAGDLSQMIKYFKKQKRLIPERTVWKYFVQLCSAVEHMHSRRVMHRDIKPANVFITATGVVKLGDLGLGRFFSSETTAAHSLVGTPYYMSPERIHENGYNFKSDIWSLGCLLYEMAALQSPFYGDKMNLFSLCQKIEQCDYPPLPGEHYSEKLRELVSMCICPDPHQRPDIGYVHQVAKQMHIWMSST
Sphingosine kinase 1 (Homo sapiens), sequence (Q9NYA1 whole entry): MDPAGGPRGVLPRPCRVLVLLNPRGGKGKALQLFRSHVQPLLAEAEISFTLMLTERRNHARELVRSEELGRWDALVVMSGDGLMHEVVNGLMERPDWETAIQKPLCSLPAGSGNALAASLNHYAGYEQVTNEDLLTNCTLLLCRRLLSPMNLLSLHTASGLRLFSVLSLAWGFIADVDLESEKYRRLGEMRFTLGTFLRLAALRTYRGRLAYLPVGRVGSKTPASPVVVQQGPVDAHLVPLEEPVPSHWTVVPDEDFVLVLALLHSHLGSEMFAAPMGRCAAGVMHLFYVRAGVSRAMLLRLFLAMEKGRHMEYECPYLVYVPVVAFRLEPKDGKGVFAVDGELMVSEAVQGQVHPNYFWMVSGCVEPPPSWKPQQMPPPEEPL

By inhibition is commonly meant the relative decrease from the control value, in per cent. As to `CC1=C(C(=O)Nc2cc(Cl)c3[nH]ncc3c2)C(c2ccc(C(F)(F)F)cc2)CC(=O)N1` (stereo not given), the inhibition in [1] was -1.96%; in assay [2] it was 0.58%; in [3], 0.72%; in assay [4], 3.06%; in [5] it was 1.13%; in assay [6], 4.43%. Moreover, the inhibition was 4.34% in assay [7]; 3.26% in [8]; 5.73% in [9]; 4.64% in [10]; 5.11% in assay [11]; 2.99% in [12]. For the same compound, the inhibition in assay [13] amounted to 3.61%; in assay [14], 4.1%; in [15], 4.83%; in assay [16], 2.7%; in assay [17], 2.6%; in assay [18], 4.35%. Moreover, the inhibition in [19] stood at 3.32%; in [20], 5.83%.
